A selection: hits, their analogues and other compounds. The true share with any hit is near 7.3%.
FLuc modulator: qHTS profiling assay for firefly luciferase inhibitor/activator using purifed enzyme and Km concentrations of substrates (counterscreen for miR-21 project); 6.9% of 360,000 active; Potency, µM (series often up to 57.5 µM), inactives show at the highest dose activity change, negative = inhibition, usual class: inhibitors; purified FLuc, Km substrates, luminescence inhibition; Luciferin 4-monooxygenase (Photinus pyralis), P08659;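 also: plate controls were vehicle for no effect and reference inhibitor for full effect; nearly all actives have a fitted effect of over 55% in size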
Target sequence (P08659 whole entry, looked up): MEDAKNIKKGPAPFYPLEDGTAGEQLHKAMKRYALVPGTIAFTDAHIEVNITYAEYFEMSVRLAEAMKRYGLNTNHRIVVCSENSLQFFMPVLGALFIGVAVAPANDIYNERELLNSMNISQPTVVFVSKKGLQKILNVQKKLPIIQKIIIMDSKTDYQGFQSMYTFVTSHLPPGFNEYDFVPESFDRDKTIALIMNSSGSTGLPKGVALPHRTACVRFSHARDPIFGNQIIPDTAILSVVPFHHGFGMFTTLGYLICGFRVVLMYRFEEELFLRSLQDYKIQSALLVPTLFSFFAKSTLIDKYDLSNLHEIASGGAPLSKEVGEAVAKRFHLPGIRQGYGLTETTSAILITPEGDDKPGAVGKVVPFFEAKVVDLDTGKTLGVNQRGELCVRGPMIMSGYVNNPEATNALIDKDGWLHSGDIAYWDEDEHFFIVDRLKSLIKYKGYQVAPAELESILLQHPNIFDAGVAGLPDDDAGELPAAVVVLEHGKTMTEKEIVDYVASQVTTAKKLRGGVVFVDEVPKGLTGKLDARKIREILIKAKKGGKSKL
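Biochemical qHTS of compounds, final roughly 60 µM downward over six points, against 10 nM purified firefly luciferase using Km concentrations of substrates (10 uM D-luciferin, 10 uM ATP) in Tris acetate pH 7.5 buffer; luminescence output.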
NPC1 prom act: qHTS Assay for NPC1 Promoter Activators; Huh7 NPC1 promoter luciferase reporter, 24 h; Potency, µM (doses to about 9.22 µM), for inactives: at the highest dose activation, most hits filed as activators; 2.4% of 320,000 active; also: % of control where 0% means no effect; nearly all actives have a fitted effect of over 60% in size
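Luciferase expression driven by the NPC1 promoter was measured in stably transfected Huh7 cells after a 24 h compound incubation, using a luciferase reagent and a luminescence read.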
ELG1 genotoxic: qHTS screen for small molecules that induce genotoxicity in human embryonic kidney (HEK293T) cells expressing luciferase-tagged ELG1. HEK293T ELG1-luciferase reporter, luminescence, 16 h. Potency, µM (highest dose often 46 µM), for the others: top-dose activity change, positive = activation, most hits filed as activators. 1.3% of 330,000 active. AID 504466, 2011; also: % of control where 0% means no effect; nearly all actives have a fitted effect of over 60% in size
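16 hr compound incubation (37 °C, 5% CO2) of HEK293T cells carrying luciferase-tagged ELG1; luciferase then measured by ONE-Glo luminescence after 30 min at RT.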
Luc counter: Counterscreen for Luciferase (Kinase-Glo TM) Inhibition. 0.28% of 200,000 active. Kinase-Glo luciferase, ATP luminescence, 8 min. Luciferin 4-monooxygenase (Photuris pensylvanica), Q27757. Potency, µM (doses to about 38.3 µM), inactives show at the highest dose activity change, negative = inhibition, actives largely listed as inhibitors; also: % is scaled to controls: 0 for no effect and ±100 for the full control effect; nearly all actives have a fitted effect of over 60% in size
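Light output from Kinase-Glo luciferase with luciferin and 10 uM ATP in 50 mM imidazole pH 7.2, KCl, MgCl2, Tween 20, BSA; compound pin-delivered, 8-min ambient incubation, then luminescence read.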
Rab9 promoter act: qHTS Assay for Rab9 Promoter Activators; AID 485297, 2010; Potency, µM (top dose mostly 9.22 µM), for the others: top-dose activation, negative = inhibition, actives largely listed as activators; Huh7 Rab9 promoter-luciferase reporter, luminescence, 24 h; 2.8% of 320,000 active; also: % of control where 0% means no effect; nearly all actives have a fitted effect of over 60% in size
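Cell-based reporter: Huh7 stable for Rab9 promoter-driven luciferase, plated in reduced-serum medium with 10% FBS at 1500 cells/well, compound-treated 24 h at 37 °C, luminescence read after 10 min reagent.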
SMN2 splice enh: qHTS Assay for Enhancers of SMN2 Splice Variant Expression. 2.8% of 210,000 active. HEK293 SMN2-luciferase splicing reporter, luminescence, 30-36 h. Potency, µM (top dose mostly 46.1 µM), inactives show top-dose activity change, positive = activation, actives largely listed as activators. AID 1458, 2008; also: % of control where 0% means no effect; nearly all actives have a fitted effect of over 55% in size
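HEK293 cells carry an SMN2 […]–luciferase reporter in which exon 7 inclusion puts luciferase in frame. Cells were plated 10-12 h before compound addition, then incubated 30-36 h at 37C. ONE-Glo luminescence was read; sodium butyrate at 4.5 mM final served as control.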
* = called active by the depositor; ? = inconclusive; . = no result shown; [ ] = dose if it differs, or a comment. Calls follow the shape of the dose curve; as a rule, active = well fitted curve in the direction sought with a large enough effect; inconclusive = small, poorly fitted or top-dose-only effect, or another doubt; inactive = no such curve, though single readings can be large; an effect the other way counts as inactive or inconclusive. Potency is read from the fitted curve at half-maximal effect.

SMILES | FLuc modulator | NPC1 prom act | ELG1 genotoxic | Luc counter | Rab9 promoter act | SMN2 splice enh
Cc1ccccc1NC(=O)N1CCC(CN2CCCC2)CC1 | 4% | . | . | . | . | .
Cn1c2ccccc2c2nnc(SCC(N)=O)nc21 | -2% | -1% | 3% | . | -2%[1.84 µM] | .
COc1ccc(C(=O)Nc2cc3c4c(c2)CC(=O)N4CCC3)c(OC)c1 | 15µM* | ? | ? | . | ? | .
Cc1cc(F)ccc1S(=O)(=O)NCC(c1ccco1)S(=O)(=O)c1cccs1 (stereo unspecified) | 1% | . | . | . | . | .
CC(C)CC(=O)Nc1ccc2oc(-c3ccncc3)nc2c1 | 15µM* | ? | 14% | 0% | ? | 4%
CCOC(=O)CNC(=O)CSc1ccc(-c2nc3ccccc3[nH]2)cn1 | ? | -2% | -2% | . | 0% | .
CC1=C(C(=O)Nc2ccc(C)cc2C)C(c2ccc([N+](=O)[O-])cc2)n2ncc(C(=O)Nc3ccc(F)cc3)c2N1 (stereo unspecified) | 0% | . | . | . | . | .
CCCCc1nc2c(c3c1C[C@H](C)OC3)CN(S(=O)(=O)c1ccc(C#N)cc1)CC2 | . | . | . | -5%[7.66 µM] | . | -5%[9.22 µM]
OCc1cn(-c2ccccc2)nc1-c1ccc(Br)cc1 | 17µM* | ? | ? | . | ? | .
CC(=O)c1ccc(NC(=O)CSc2nc(N)c3cc4c(nc3n2)CCCC4)cc1 | 1.3µM* | ? | 16% | ? | ? | 25µM*
CC[n+]1c(/C=C/C=C2/N(C)c3ccccc3C2(C)C)sc2ccccc21 | . | -31%[46.1 µM] | . | . | -44%[46.1 µM] | .
O=C(CN1CCc2ccccc21)Nc1ccc2c(c1)OCCCO2 | 12µM* | ? | ? | . | ? | .
O=C(CSc1ccccc1C(=O)O)Nc1ccc2c(c1)OCO2 | ? | -2% | 0% | . | -5% | .
CC(C)(C)c1ccc(-c2nnc(N)s2)cc1 | 1.9µM* | 1.4µM* | ? | -8% | 1.4µM* | .
COc1ccccc1NC(=O)c1cc2ccccc2nc1C | 0% | 14% | -4% | 0% | -32% | -6%
COc1ccc(-c2c(C)nc3c(-c4ccsc4)cnn3c2N)cc1 | 0.6µM* | 0.32µM* | 1.8µM* | . | 0.25µM* | .
O=C(c1ccccc1)[C@H](Nc1ccc2ccccc2c1)c1ccccc1 | . | . | . | -1%[7.66 µM] | . | 5%[9.22 µM]
Cc1ccc2sc(NNC(=O)C3COc4ccccc4O3)nc2c1C (stereo unspecified) | 0% | -1% | -2% | 1% | 2% | 10µM*
Cc1ccccc1OCC(=O)Nc1ccc(S(=O)(=O)N(Cc2ccccc2)c2ccccc2)cc1 | -7% | . | . | . | . | .
O=C(Nc1ccccc1)Nc1nncs1 | ? | -2% | -1% | -3% | 4% | -1%
O=C(NC(=S)NC1CCCCC1)c1ccccc1 | 15µM* | ? | ? | . | ? | .
Cc1ccc(C(=O)/C=C\C(=O)c2ccc(C)cc2)cc1 | ? | -8% | ? | -1% | 0% | 24%
CCC(CC)C(=O)Nc1cccc(C(=O)Nc2ccc3c(c2)OCO3)c1 | ? | 27% | 11% | 0% | 18% | 8.9µM*
COc1cccc(CSc2nc3n(n2)C(CC(C)C)C(C(=O)Nc2ccccc2OC)=C(C)N3)c1 (stereo unspecified) | 1% | . | . | . | . | .
CS(=O)(=O)c1ccc(-c2cccc(NC(=O)COc3ccc(Cl)cc3)c2)nn1 | -18% | 0% | 10% | . | -4% | .
SMILES | FLuc modulator | NPC1 prom act | ELG1 genotoxic | Luc counter | Rab9 promoter act | SMN2 splice enh
CN(C)c1ccc(NC(=O)/C=C/c2ccccc2Cl)cc1 | 1.2µM* | ? | ? | 0% | 2.5µM* | 20µM*
COc1ccccc1N/C=C/c1onc(C)c1[N+](=O)[O-] | 0.3µM* | 1µM* | ? | 11µM* | 0.4µM* | 1.1µM*
COc1cccc(-c2nc(=S)c3c(o2)CCCC3)c1 | 3µM* | 3% | ? | -6% | ? | ?
Oc1ccc(Cc2nccc3cc(O)c(O)cc23)cc1O | . | . | . | -3%[7.66 µM] | . | -7%[9.22 µM]
CN(C)c1ccc(NC(=O)Nc2cccc3ccccc23)cc1 | 2.7µM* | 28% | 16% | 3% | ? | 12%
Cc1ccc2nc(C)/c(=N\O)c(C)nc2c1 | ? | 2% | ? | -6% | -6% | 4%
CCCCn1cc(S(=O)(=O)c2ccccc2)c(=O)c2cc(F)c(N3CCN(CCC)CC3)cc21 | 0% | . | . | . | . | .
Cc1cccc(N=C2NN=C(c3ccc4c(c3)OCCO4)CS2)c1 | 1.2µM* | 2.8µM* | ? | -20% | 2.8µM* | -3%
CC(=O)Oc1ccccc1/C=C/c1nc2ccccc2c(=O)o1 | 15µM* | ? | 1% | . | ? | .
CC(C)N(C(=O)COC(=O)c1ccc(Cl)c(S(N)(=O)=O)c1)C(C)C | 0% | -4% | -3% | -2% | 7% | 1%
COc1ccc(N2C(=O)c3ccccc3NC23CCCC3)cc1 | ? | 4µM* | ? | -1% | 2.5µM* | 11µM*
Cn1c2ccccc2c(=O)c2ccc(F)cc21 | -6% | -1% | 16% | . | 4% | .
COCc1nc2oc3ccc(F)cc3c(=O)c2cc1C(=O)OC | ? | 2.8µM* | ? | . | ? | .
COc1cc(NC(=O)CCn2cnc3ccccc3c2=O)cc(OC)c1 | -6% | . | . | . | . | .
O=C(N/N=C/c1c[nH]c2ccccc12)c1cc(Cl)ccc1O | 17µM* | 21% | 7% | . | 14% | .
Cc1cccnc1NC(=O)COc1ccc2oc3c(c2c1)CCCC3 | ? | -1% | 2% | 1% | 4% | -12%
CCOc1cc(N(CC)CC)ccc1/C=C(/C#N)c1nc2ccccc2[nH]1 | 9.5µM* | 5% | 0% | 3% | ? | -47%
COc1cc(C(=O)N/N=c2/sc3ccccc3n2C)cc(OC)c1OC | 0% | 5% | 3% | 0% | 5% | -67%[1.84 µM]
c1csc(-c2nc3nc4ccccc4nc3n2Cc2ccc3c(c2)OCO3)c1 | 2.7µM* | 29% | -1% | -9% | ? | ?
CCc1cc(C(=O)NNC(=S)Nc2ccccc2C)cs1 | 6.7µM* | 3.5µM* | ? | -9% | 2.8µM* | 14µM*
CCn1c(NCc2ccc3c(c2)OCO3)nc2ccccc21 | ? | 17% | 6% | -4% | 4% | 10%
O=C1C(=Cc2ccco2)C(=O)c2ccccc21 | 13µM* | 8% | 2% | -20% | 1% | 8%
O=C1C(=O)c2ccccc2C(O)=C1Cc1ccccc1 | . | . | . | -6%[7.66 µM] | . | -5%[9.22 µM]
CC1CCc2sc(C(=O)Nc3ccc(C(N)=O)cc3)cc2C1 (stereo unspecified) | 2.4µM* | ? | ? | . | 25% | .
CCC(C(=O)Nc1ccc2c(c1)OCCO2)n1nnc2ccccc2c1=O (stereo unspecified) | 13µM* | 3.2µM* | ? | . | ? | .
